This is an account of results in PubChem BioAssay (NCATS).

Molecules are shown by their SMILES. Results filed as inconclusive are left out. Values without a mark were called inactive. Calls of active or inactive are those of the source. The call rests on the fitted dose curve; in most records, active means well fitted cell-killing curve with a large enough effect; inconclusive means small, poorly fitted or top-dose-only effect, or effect the other way; inactive means no such curve, though single readings can be large or run the other way.
Potency means the concentration at half of the fitted maximal effect.

The nature of this experiment: Quantitative High-Throughput drug screen in 47 multiple myeloma cell lines against the NCATS MIPE library collection: KMS28BM_JCRB cell viability assay (AID 1919874). Further: nearly all actives have a fitted effect of over 35% in size. To be noted: CellTiter-Glo ATP, 48 h; series mostly up to 45.8 µM; viability, % of control: at the top concentration. Put shortly: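 Inhibition of viability over 48 h was scored by ATP content (CellTiter-Glo) in 500-cell wells. Zero and full viability were defined by media-only and DMSO-only wells.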
For orientation: ATP-based viability assays read luminescence as a measure of living cells.
Turning to `CC(S)C(=O)NCC(=O)O` (stereo not drawn), the “viability, % of control” value was 121%.

Consider `CC1(C)CCC(C)(C)c2cc(NC(=O)c3ccc(C(=O)O)cc3)ccc21`, for which the “viability, % of control” value was 96.5%.

For the compound `CN(C)[C@@H](CCOc1cccc2ccccc12)c1ccccc1`, the Potency is 18.7 µM (active).

Regarding `Cc1c(OCC(F)(F)F)ccnc1CS(=O)c1nc2ccccc2[nH]1` (stereo not drawn), the “viability, % of control” value is 118%.

In the case of `CC1=C(C(=O)O)N2C(=O)[C@@H](NC(=O)[C@H](N)C3=CCC=CC3)[C@H]2SC1`, the “viability, % of control” value was 122%.

For `COc1ccc(C2(C#N)CCC(C(=O)O)CC2)cc1OC1CCCC1` (stereo not drawn), the “viability, % of control” value was 90.7%.

For `CC(C)Oc1ccc2c(=O)c(-c3ccccc3)coc2c1`, the “viability, % of control” value is 109%.

For the compound `CCCCN(CCCC)CCC(O)c1cc2c(Cl)cc(Cl)cc2c2cc(C(F)(F)F)ccc12` (stereo not drawn), the “viability, % of control” value is 92.2%.

For the compound `O=C(O)c1cc(=O)c2c(OCC(O)COc3cccc4oc(C(=O)O)cc(=O)c34)cccc2o1`, the “viability, % of control” value was 111%.

Regarding `c1ccc2[nH]c(-c3cscn3)nc2c1`, the “viability, % of control” value is 98.6%.

Consider `N=C(N)c1ccc2cc(OC(=O)c3ccc(N=C(N)N)cc3)ccc2c1`, for which the Potency is 5.9 µM (active).

Regarding `CN(C)CCc1c[nH]c2ccc(Cn3cncn3)cc12`, the “viability, % of control” value is 88.8%.

With `O=C(NOCC1CC1)c1ccc(F)c(F)c1Nc1ccc(I)cc1Cl`, the Potency was 26.4 µM (active).

With `NC(=O)Cc1cccc(C(=O)c2ccccc2)c1N`, the “viability, % of control” value is 111%.

Consider `Cc1ccc(NC(=O)c2ccc(CN3CCN(C)CC3)cc2)cc1Nc1nccc(-c2cccnc2)n1`, for which the “viability, % of control” value is 109%.

Turning to `O=C(OC1C[C@H]2CC[C@@H](C1)[N+]21CCCC1)C(O)(c1ccccc1)c1ccccc1` (stereo partly drawn), the “viability, % of control” value is 91.6%.

Consider `CNC[C@@H](O)[C@@H](O)[C@H](O)[C@H](O)CO`, for which the “viability, % of control” value was 117%.

In the case of `C=CCc1cc(OC)c(O)c(C(=O)NCCO)c1`, the “viability, % of control” value is 112%.

In the case of `COc1cc2c(cc1OC)C1CC(=O)C(CC(C)C)CN1CC2` (stereo not drawn), the “viability, % of control” value is 127%.

As for `Cc1cc2c(s1)Nc1ccccc1N=C2N1CCN(C)CC1`, the “viability, % of control” value is 107%.

`Cc1ccc(S(=O)(=O)NC(=O)NN2CC3CCCC3C2)cc1` (stereo not drawn): the Potency is 18.7 µM (active).

Turning to `COc1ccccc1N1CCN(CCN(C(=O)C2CCCCC2)c2ccccn2)CC1`, the “viability, % of control” value was 100%.

With `COc1ccc2cc([C@H](C)C(=O)O)ccc2c1`, the “viability, % of control” value is 125%.

Regarding `CCC1=C(C)CN(C(=O)NCCc2ccc(S(=O)(=O)NC(=O)NC3CCC(C)CC3)cc2)C1=O` (stereo not drawn), the “viability, % of control” value was 108%.

In the case of `O=c1c(O)c(-c2ccc(O)cc2O)oc2cc(O)cc(O)c12`, the “viability, % of control” value is 99.7%.

For `C=C(c1ccc(C(=O)O)cc1)c1cc2c(cc1C)C(C)(C)CCC2(C)C`, the “viability, % of control” value was 122%.

Turning to `CS(=O)(=O)OCCCCOS(C)(=O)=O`, the “viability, % of control” value is 111%.

`O=C(CS(=O)Cc1ccco1)NCC=CCOc1cc(CN2CCCCC2)ccn1` (stereo not drawn): the “viability, % of control” value was 104%.

For `CN1CCC(=C2c3ccccc3CCc3sccc32)CC1`, the Potency is 10.5 µM (active).

Regarding `O=C(NCCO[N+](=O)[O-])c1cccnc1`, the “viability, % of control” value was 113%.

On to `CCOc1cc(CC(=O)N[C@@H](CC(C)C)c2ccccc2N2CCCCC2)ccc1C(=O)O`, for which the “viability, % of control” value was 96.1%.

Turning to `Cc1ncc([N+](=O)[O-])n1CC(C)O` (stereo not drawn), the “viability, % of control” value is 107%.

Take `CN(C)c1ccc2nc3ccc(=[N+](C)C)cc-3sc2c1`: the Potency is 2.96 µM (active).
